These results are taken from PubChem BioAssay (NCI).

The structures appear in SMILES notation. Compounds without any hit were thinned out: in the full panel of roughly 83,000, 20% have a hit.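 Single-concentration screen, 48 h exposure, 96-well plates. Endpoint: percent growth. Below 10 = active.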 Unmarked numbers belong to inactive results. Calls of active or inactive are those of the source.

In the first assay the test system is MDA-MB-435 melanoma. Description: NCI-60 one-dose screen, 48 h (100 = growth as untreated, 0 = no growth, -100 = all killed). The conditions noted are these: 10 µM unless noted.
For the compound `CC1=C(C(=O)OC(C)C)C(c2ccc(O)cc2)NC(=O)N1` (stereo not given), the growth is 99.9%.

As for `Cc1nn(-c2ccccc2)c2nc(C)n(CC(=O)N/N=C/c3ccccc3O)c(=O)c12`, the growth was 34.7%.

`O=CNc1cccc(-n2cnc3cc(-c4ccc(O)cc4)ccc32)c1`: the growth is 24.1%.

For a further assay, the system named is SW-620 colon. The assay is described as above. The conditions noted are these: 10 µM unless noted.
For the compound `COc1cc(CNC(=O)C[C@H](C)CCC=C(C)C)ccc1OCc1cn(-c2ccc(Br)cc2)nn1`, the growth was 91.7%.

Turning to `Cc1cccc(C)c1Nc1nnc(-c2c[nH]c3ccccc23)o1`, the growth was 99.5%.

With `COc1cc(CNC(=O)C[C@H](C)CCC=C(C)C)ccc1OCc1cn(-c2ccc(Cl)c(Cl)c2)nn1`, the growth is 29.9%.

With `Cc1ccc(C(C)C)cc1Oc1cccc(-c2c(-c3ccc(C(F)(F)F)cc3)ncn2C2CCNCC2)n1`, the growth is -85.5% (active).

For `COc1cc(CNC(=O)C[C@H](C)CCC=C(C)C)ccc1OCc1cn(-c2cccc(C(F)(F)F)c2)nn1`, the growth was 38.7%.

As for `Cc1ccc(Nc2nnc(-c3c[nH]c4ccccc34)o2)c(C)c1`, the growth was 30.9%.

For the compound `CC1=C(C)C(=O)C(N2CCSCC2)=CC1=O`, the growth was 97.3%.

Turning to `COc1ccc(C(=O)c2cc(C(C)=O)c3c(C)cc(C)cn23)cc1`, the growth is 82.2%.

With `O=C(c1ccc(O)cc1)C1[C@H](c2ccccc2Br)[C@@H](c2ccccc2)NC12C(=O)Nc1ccccc12` (stereo not given in full), the growth was 27.7%.

As to `C=CCSc1nnc(-c2ccc(-c3nc4ccccc4[nH]3)cc2)o1`, the growth was 101%.

As for `COc1cc(/C=C/C(=O)c2cnn(-c3cc(=O)[nH]c4ccc(C)cc34)c2C)cc(OC)c1OC`, the growth is -57.6% (active).

Turning to `COc1cc(-c2ccc3ncnc(N4CCc5ccc(Cl)cc54)c3c2)cnc1Cl`, the growth is 17.4%.

Regarding `COc1ccc(NC(=O)Cn2c(/C=C/c3cccc(OC)c3)nc3ccccc3c2=O)cc1`, the growth was 41.2%.

With `CC[C@]12C=CCN3CC[C@]4(C(=C(C(=O)OC)C1)Nc1cc(OC)c([C@@H]5[C@H]6O[C@H]6[C@@]6(CC)CC(C(=O)OC)=C7Nc8cc(O)ccc8[C@@]78CCN5[C@@H]68)cc14)[C@@H]32`, the growth is 1.97% (active).

Regarding `COc1ccc2nc(NC(=O)c3ccc(N(C)C)cc3)sc2c1`, the growth was 91.8%.

As to `Cc1nc(N)ncc1-c1ccc2ncnc(N3CCc4cc(F)c(Cl)cc43)c2c1`, the growth was 85.2%.

As for `N#Cc1ccc(C(=O)CSc2nc3c(c(Nc4ccc(S(N)(=O)=O)cc4)n2)CCC3)cc1`, the growth is 47.8%.

With `CN(C(=O)CN1C(=O)/C(=C/c2ccco2)SC1=S)C1CCS(=O)(=O)C1` (stereo not given), the growth was 99.9%.

`O=C(Nc1ccc(-c2ccc3c(c2)NC(=O)/C3=C\c2ccc[nH]2)cc1)Nc1cccc(Cl)c1`: the growth was 13.9%.

For the compound `COC(=O)c1c(C(=O)OC)c2c3ccccc3c3ccccc3n2c1C(=O)C(F)(F)F`, the growth is 97.1%.

Consider `O=C(N/N=C/c1c[nH]c2ccccc12)Nc1ccc(F)c(Cl)c1`, for which the growth is 41.3%.

`O=C(CSc1nnc(-c2ccc(-c3nc4ccc(Cl)cc4[nH]3)cc2)o1)Nc1ccc(Br)cc1`: the growth is 17.9%.

In the case of `Cn1cc(-c2cc(N)n3nc(-c4c[nH]c5ccc(Cl)cc45)cc3n2)c2cccnc21`, the growth was -72.8% (active).

For the compound `COc1ccc2c(c1)C(Sc1ccc(Cl)cc1)c1c(nc(N)c(C#N)c1N)O2` (stereo not given), the growth is 58.1%.

Consider `Cc1ccccc1NC(=O)c1cccc(NC(=O)CCl)c1`, for which the growth is 41.7%.

As to `Oc1cncc(-c2ccc3ncnc(N4CCc5cc(F)c(Cl)cc54)c3c2)c1`, the growth was 62.8%.

With `Nc1nnc(-c2cncc(Br)c2)c(-c2c[nH]c3ccc(Br)cc23)n1`, the growth was 28.1%.

For `C/C(=N/O)c1ccc(NC(=O)CSc2nnc(-c3ccc(-c4nc5ccc(Cl)cc5[nH]4)cc3)o2)cc1`, the growth is -54.9% (active).

As for `CCCCCCCCc1cccc(CC(=O)Nc2ccc(C)cc2C(=O)O)c1`, the growth was 51.2% [25 µM].

Regarding `Cc1ccc(C(=O)Nc2cc(-n3cnc(F)c3)cc(C(F)(F)F)c2)cc1C#Cc1cnc2cccnn12`, the growth was 45.1%.

With `CC[C@]12C=CCN3CC[C@@]4(c5ccc(OC)cc5N(C)[C@H]4[C@@](O)(C(=O)OC)[C@@H]1OC(=O)CCCC[P+](c1ccc(F)cc1)(c1ccc(F)cc1)c1ccc(F)cc1)[C@@H]32`, the growth is 36.9%.

For `COc1ccc2c(c1)N=c1c-2cc2c(O)[nH]c(=S)n2c1=O`, the growth was 47.4%.
